Our source for the outcome and AC50 values is PubChem BioAssay (EPA / NIEHS).

Structures are written as SMILES. Results filed as inconclusive are left out. Activity calls are given as the source filed them. How the source made its calls: active means hit-call score of the fitted dose curve at least 0.9, where 1 is the maximum; inconclusive means response in the unintended direction; inactive means score below 0.9.

A word on the AC50: it is the concentration giving half of the maximal activity seen.

Test [1] deals with Luciferin 4-monooxygenase (Photinus pyralis) (UniProt P08659). Description: CCTE_Simmons_QuantiLum_inhib_2: CCTE's Firefly Luciferase Inhibition Assay, Simmons Lab (AID 2283767).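 On AC50: potency for inhibitors that lower luciferase luminescence relative to DMSO.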 In short, it runs like this:
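First, 5 ng purified luciferase in phosphate buffer with BSA is dispensed per well. Next, test chemicals (5 nM to 87.5 uM final, 0.5% DMSO) are added and incubated 30 min at 37C in darkness. Finally, luciferin reagent is injected and luminescence read kinetically.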

Test [2] can be described thus: ACEA_AR_agonist_AUC_viability: ACEA Biosciences xCELLigence Real-Time Cell Analysis on Androgen Receptor Agonism for Viability (AID 2283775).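 On AC50: viability read 80 hours after compound addition.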 In short, it runs like this: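 22Rv1 cells; impedance growth kinetics; 8-pt 1:4 dilutions from 100 uM top final, ≤0.5% DMSO; n = 2; 80 h read; AUC viability, loss-of-signal vs DMSO.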
Test [3] can be described thus: ACEA_AR_antagonist_AUC_viability: ACEA Biosciences xCELLigence Real-Time Cell Analysis on Androgen Receptor Antagonism for Viability (AID 2283776).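 Further: 22Rv1 human prostate cancer cells growing on impedance electrode plates; hits lower the growth signal relative to DMSO meaning cytotoxicity.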 In a few lines: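 Impedance read-out (RT-CES): area under growth curve at 80 h post-dose, loss of signal scored vs DMSO baseline. 22Rv1 cells; 8-pt 1:4 series, top 100 uM final, ≤0.5% DMSO; biological duplicate.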

Sequence of Luciferin 4-monooxygenase (Photinus pyralis) (P08659 whole entry, looked up): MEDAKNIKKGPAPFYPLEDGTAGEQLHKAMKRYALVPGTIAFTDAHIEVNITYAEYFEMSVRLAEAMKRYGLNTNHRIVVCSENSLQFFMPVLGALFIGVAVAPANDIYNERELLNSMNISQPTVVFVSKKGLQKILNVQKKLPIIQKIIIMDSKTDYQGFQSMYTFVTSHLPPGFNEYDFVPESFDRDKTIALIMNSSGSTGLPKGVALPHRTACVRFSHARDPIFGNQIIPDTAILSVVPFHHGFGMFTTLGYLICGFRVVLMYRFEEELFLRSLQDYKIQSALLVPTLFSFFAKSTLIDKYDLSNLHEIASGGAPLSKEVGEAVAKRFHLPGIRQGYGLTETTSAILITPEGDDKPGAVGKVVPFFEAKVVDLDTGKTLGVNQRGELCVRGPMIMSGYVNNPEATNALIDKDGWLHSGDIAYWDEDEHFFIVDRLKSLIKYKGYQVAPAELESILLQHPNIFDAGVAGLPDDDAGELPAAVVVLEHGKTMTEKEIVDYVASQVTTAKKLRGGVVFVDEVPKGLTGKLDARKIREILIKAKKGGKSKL

On to `CCCCCCCCCCCCCCCCOS(=O)(=O)O`, for which, in test [1], the compound was called inactive. For the same compound, the results for the half-maximal activity concentration (AC50) in test [2] and in test [3] were 38.3 µM (active) and 43.8 µM (active), respectively.

Take `c1ccc2cc3ccccc3cc2c1`: the compound was called inactive in test [1], in test [2] and in test [3].

As to `CCn1nc(C)c2c1C(=O)NCC(c1ccc(O)cc1)=N2`, the values for the concentration at half-maximal activity (AC50) in test [1], in test [2] and in test [3] were 15.8 µM (active), 25.8 µM (active) and 15.1 µM (active), respectively.

In the case of `NC(N)=O`, the call in test [2] and in test [3] was inactive.

Turning to `CCCOc1ccc(S(=O)(=O)N2CCN(CC)CC2)cc1-c1nc2c(CC)n(Cc3ccccn3)nc2c(=O)[nH]1`, the compound was classed as inactive in test [2] and in test [3].

Take `CC(=O)c1ccccc1`: the result in test [2] and in test [3] was inactive.

For `C=CN1CCCC1=O`, in test [3], the result was inactive.

With `O=C(O)CO`, the outcome in test [2] and in test [3] was inactive.

With `CNC(C)=O`, the outcome in test [2] and in test [3] was inactive.

Take `COCc1nnc(-c2ccc[n+]([O-])c2)n1-c1c(Cl)c(Cl)cc2[nH]c(=O)c(=O)[nH]c12`: the compound was called inactive in test [2] and in test [3].

In the case of `c1ccc2c(c1)-c1cccc3c1c-2cc1ccccc13`, the half-maximal activity concentration (AC50) in test [2] is 36.5 µM (active); in test [3], 4.1 µM (active).

Turning to `OC(Cn1cncn1)(Cn1cncn1)c1ccc(F)cc1F`, the compound was classed as inactive in test [2] and in test [3].

Regarding `Cc1ncc([C@@H](CCCCCCc2ccc3c(n2)NCCC3)CC(=O)O)cn1`, the concentration at half-maximal activity (AC50) in test [2] is 0.00386 µM (active); in test [3], 0.00579 µM (active).

For the compound `CCc1cccc(CC)c1N`, the AC50 was 50 µM (active) in test [2] and 9.94 µM (active) in test [3].

Consider `c1ccc(C(O[C@@H]2CCCN(CCc3ccc4c(c3)OCO4)C2)c2ccccc2)cc1`, for which the AC50 was 41.3 µM (active) in test [2] and 58.3 µM (active) in test [3].

Regarding `CCCCC(CC)C(=O)OCCOCCOCCOC(=O)C(CC)CCCC` (stereo unspecified), the AC50 in test [2] and in test [3] was 50 µM (active) throughout.

`c1ccc2ncccc2c1`: the outcome in test [2] and in test [3] was inactive.

`CCCCCCOC(=O)CC(CC(=O)OCCCCCC)(OC(=O)CCC)C(=O)OCCCCCC`: the compound was called inactive in test [2] and in test [3].

For `CCOc1ccc2[nH]cc(C(=O)NCc3ccccc3)c(=O)c2n1`, the figures for the AC50 in test [2] and in test [3] were 26.1 µM (active) and 35.9 µM (active), respectively.

For the compound `CC(C)c1nnc2ccc(-c3ocnc3-c3cc(F)ccc3F)cn12`, the results for the AC50 in test [2] and in test [3] were 66.8 µM (active) and 37.1 µM (active), respectively.

For `CCCc1ccccc1`, the result in test [2] and in test [3] was inactive.

`OCCOCCOCCO`: the compound was classed as inactive in test [3].

As to `OC(CCl)CCl`, the result in test [2] and in test [3] was inactive.

As for `OC[C@H]1O[C@@H]2O[C@H]3[C@H](O)[C@@H](O)[C@@H](O[C@H]4[C@H](O)[C@@H](O)[C@@H](O[C@H]5[C@H](O)[C@@H](O)[C@@H](O[C@H]6[C@H](O)[C@@H](O)[C@@H](O[C@H]7[C@H](O)[C@@H](O)[C@@H](O[C@H]1[C@H](O)[C@H]2O)O[C@@H]7CO)O[C@@H]6CO)O[C@@H]5CO)O[C@@H]4CO)O[C@@H]3CO`, the compound was called inactive in test [2] and in test [3].

Turning to `Nc1ccn([C@@H]2O[C@H](CO)[C@@H](O)[C@@H]2O)c(=O)n1`, the figures for the AC50 in test [2] and in test [3] were 1.22 µM (active) and 0.88 µM (active), respectively.

As to `COc1cc2c(c(OC)c1OC)-c1ccc(OC)c(=O)cc1[C@@H](NC(C)=O)CC2`, the AC50 was 0.00303 µM (active) in test [2] and 0.00231 µM (active) in test [3].

With `O=c1[nH]cnc2c1ncn2[C@H]1CC[C@@H](CO)O1`, the call in test [2] and in test [3] was inactive.

`CC[C@H](C)C(=O)O[C@H]1C[C@H](O)C=C2C=C[C@H](C)[C@H](CC[C@@H](O)C[C@@H](O)CC(=O)O)[C@H]21`: the result in test [2] and in test [3] was inactive.

For `OC[C@H]1O[C@@](CO)(O[C@H]2O[C@H](CO)[C@@H](O)[C@H](O)[C@H]2O)[C@@H](O)[C@@H]1O`, in test [3], the compound was called inactive.

Consider `OCc1ccccc1`, for which the compound was classed as inactive in test [2] and in test [3].

As for `O=C(O)[C@H](O)[C@@H](O)C(=O)O`, the compound was called inactive in test [2] and in test [3].

Turning to `CCOC(N)=O`, the compound was classed as inactive in test [2] and in test [3].

Turning to `CCCCCCCCCCCCCCO`, the AC50 in test [2] and in test [3] was 50 µM (active) in each case.
